Source: PubChem BioAssay (several laboratories)
ROMK mod = ROMK potassium channel modulators, primary screen, cell-based, thallium flux, MLSMR library; ATP-sensitive inward rectifier potassium channel 1 (Homo sapiens), P48048; Tet-inducible ROMK, thallium flux fluorescence; actives lie on both sides; B-score at 10 µM; hit rate 2% among 130,000; AID 1918, 2009;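 active = signal ratio slope over the read window, or its plate-corrected B-score, at least 3 SD from the plate mean, either direction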;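 also: B-score of the F/F0 ratio slope over 7 to 12 s after thallium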
Target sequence (P48048 whole entry, looked up): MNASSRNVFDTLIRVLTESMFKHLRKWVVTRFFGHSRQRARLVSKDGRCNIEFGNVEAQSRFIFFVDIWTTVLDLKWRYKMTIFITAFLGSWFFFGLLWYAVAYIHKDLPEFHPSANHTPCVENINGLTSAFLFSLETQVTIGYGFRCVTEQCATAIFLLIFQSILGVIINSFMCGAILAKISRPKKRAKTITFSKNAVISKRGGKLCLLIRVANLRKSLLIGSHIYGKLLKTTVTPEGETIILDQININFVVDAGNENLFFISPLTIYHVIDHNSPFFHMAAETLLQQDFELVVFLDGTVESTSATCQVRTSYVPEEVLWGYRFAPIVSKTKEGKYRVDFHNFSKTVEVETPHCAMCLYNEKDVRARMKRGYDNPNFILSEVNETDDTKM
KCC2 mod = KCC2 cotransporter modulators, thallium flux, primary screen, cell-based, HEK293 KCC2, FluoZin-2 fluorescence, MLSMR; Solute carrier family 12 member 5 (Homo sapiens), Q9H2X9; KCC2 cells, thallium flux FluoZin-2 fluorescence; B-score of Tl+ flux slope (higher = more flux/activation; lower = inhibition) at 10 µM; hit rate 2.2% among 190,000; AID 1456, 2008;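 active = thallium flux slope and its plate-corrected score both differing from the plate sample mean at a set confidence after two filtering rounds, in either direction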;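 also: slope of fluorescence scaled to starting intensity during 10 to 20 s after thallium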
WT yeast gro inh = growth inhibition of WT strain, primary screen, mitochondrial fusion inhibitor project, WT and mutant strains, chemical genetic; mitochondrial fusion phenotypic screen; inhibition, % at 10 µM; hit rate 2.1% among 190,000; AID 1362, 2008; in the data active = inhibition above about 58%; tested in S. cerevisiae
m-calpain inh = inhibitors of pig calpain II, primary screen, biochemical, fluorogenic peptide substrate, 1536-well; purified calpain II, 30 min; inhibition, % at 16 µM; hit rate 0.37% among 220,000; AID 1236, 2008;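 active = inhibition above about 50%, limit read from the data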
L major viab = Leishmania major promastigote growth inhibition, primary screen. Leishmania major promastigotes, resazurin fluorescence viability. inhibition, % at 10 µM. hit rate 9% among 200,000; in the data active = inhibition above about 50%;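 also: promastigotes grown with compound for 44 hours at 28 °C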
The depositor's hits bear a star; i = inactive; x = not tested or not shown. Sampled rows, rich in hits. Any-hit rate of the full collection: about 12%.

SMILES	ROMK mod	KCC2 mod	WT yeast gro inh	m-calpain inh	L major viab
COc1ccc(-c2csc(NC(=O)c3ccc(S(=O)(=O)N4CCc5ccccc5C4)cc3)n2)cc1	-0.344	0.0461	-2.2	-47.9	5.9
O=C(Nc1ccc(Cc2ccncc2)cc1)c1ccc(S(=O)(=O)N2CCCC2)cc1	0.0152	-1.1	0.6	13.8	98.7*
CCCC1(C)Nc2ccccc2-c2nc3ccccc3n21 (stereo not given)	x	-0.863	8.0	i	85.4*
COc1ccc(Nc2nc(C)c(-c3ccccc3)s2)cc1	-0.0246	-0.999	66.0*	14.7	7.8
Cc1ccc2c(c1)nnn2C1CCN(S(=O)(=O)c2ccc3ccccc3c2)CC1	x	-1.59	3.9	-54.6	-2.1
CCOC(=O)c1ccc(NC(=S)N(CCCN2CCCC(C)C2)Cc2ccco2)cc1 (stereo not given)	-1.57	0.133	15.4	-4.8	98.8*
Cc1cccc(C)c1NC(=O)CCCSc1nnc(N)s1	-0.201	0.919	2.1	4.2	-4.1
COc1ccc(OCCNC(=O)CCCO)cc1	x	0.882	x	-10.0	x
CC(C)CC(=O)N1CCN(Cc2ccccc2[N+](=O)[O-])CC1	0.394	1.01	-7.3	-16.6	-0.2
Cc1ccccc1NC(=O)CN1C(=S)NC(C)(C)CC1C (stereo not given)	0.966	1.24	17.3	28.1	52.7*
FC(F)(F)c1cc(-c2ccco2)nc(N2CCN(c3ccccc3)CC2)n1	x	x	27.2	12.5	-0.2
Nc1[nH][nH]c(=O)c1N=Nc1cccc(Cl)c1	x	x	-7.6	-12.8	-8.8
Cc1cccc(NC2=NC(C)(C)N=C(N)N2)c1	0.765	0.636	-6.7	-28.8	-3.1
COc1ccc(C(=O)Nc2ccc(S(=O)(=O)N3CCCCC3)cc2)cc1OC	x	-0.202	-5.7	-1.7	67.2*
O=C(/C=C/c1ccccc1)NC(NC(=S)Nc1cccc(Cl)c1)C(Cl)(Cl)Cl (stereo not given)	x	x	1.0	-6.1	39.4
CC(=O)c1ccc(NC(=O)COC(=O)c2c3c(nc4ccccc24)/C(=C\c2cccs2)CCC3)cc1	x	0.311	-7.2	-25.6	97.2*
CCOc1cc(C=O)ccc1OS(=O)(=O)c1ccc(NC(C)=O)cc1	0.435	-3.08	-0.6	-15.2	-4.2
CC(Oc1ccc(Cl)cc1)C(=O)NNC(=S)NC(=O)c1ccco1 (stereo not given)	1.25	25.6*	84.8	4.3	9.0
O=c1c(Cl)c(NCC2CCCO2)cnn1C12CC3CC(CC(C3)C1)C2 (stereo not given)	0.0587	-0.0294	-10.0	10.9	-0.1
CCC1=Nc2cc(C(=O)O)ccc2Sc2ccccc21	0.0572	-0.332	-0.2	-27.7	-8.5
COc1ccc2c(C)nc(Nc3nc(C)c(C)c(=O)[nH]3)nc2c1	x	0.0754	62.4*	-33.9	100.3*
OCCC1CN(Cc2cnc(-c3ccccc3)s2)CCN1C1CCCC1 (stereo not given)	0.366	0.385	5.8	-15.9	79.9*
Cc1[nH]n(-c2ccccc2)c(=O)c1C(C[N+](=O)[O-])c1ccc(Br)cc1 (stereo not given)	x	-2.15	27.5	-4.5	100.3*
CC(=O)N(C1=C(N2CCOCC2)C(=O)c2ccccc2C1=O)c1ccc(C(=O)O)cc1	0.845	0.000667	x	22.7	x
CC(C)(C)NC(=O)Cc1ccc(Cl)c(Cl)c1	-0.662	0.0298	16.0	4.0	3.2
SMILES	ROMK mod	KCC2 mod	WT yeast gro inh	m-calpain inh	L major viab
CN1/C(=C/C(=S)NC(=O)C2(C)CC2(Cl)Cl)C(C)(C)c2ccccc21 (stereo not given)	-0.65	3.77	49.2	11.5	51.4*
CCCc1cc(NC(=O)CCl)n(-c2ccccc2)n1	-0.218	0.456	-13.0	14.7	51.2*
C=CCCCCCCCCc1nc(=S)[nH][nH]1	1.63	64*	74.8*	-13.5	52.8*
O=C(COC(=O)c1ccc2[nH]c3c(c2c1)CCCC3)Nc1ccccc1Cl	-0.225	-0.355	7.8	-42.8	7.4
CCn1nc(NC(=O)Cc2ccc(OC)cc2)c2cc3cccc(C)c3nc21	x	0.285	x	-47.9	x
COc1ccc(CCN2C(=O)NC(NS(=O)(=O)c3ccc(NC(C)=O)cc3)(C(F)(F)F)C2=O)cc1OC (stereo not given)	-1.12	-0.535	2.9	7.0	-2.5
C=CCN(c1ccccc1Cl)S(=O)(=O)c1cccc(C(=O)NCCc2ccc(OC)cc2)c1	-0.232	-0.895	6.9	17.4	63.5*
Cc1cccc(NC2=C/C(=N/S(=O)(=O)c3cccs3)c3ccccc3C2=O)c1	0.737	0.103	20.4	17.0	18.7
CCN(CC1COc2ccccc2O1)C(=S)NC1CC2CCC1C2 (stereo not given)	-1.18	-1.06	67.2*	25.3	28.6
Cn1ncc(N=Cc2ccc([N+](=O)[O-])cc2)c1C(=O)Nc1ccccc1	-1.05	1.72	0.7	-37.2	4.2
O=C(Nc1cccc2nsnc12)c1cccnc1	1.46	-0.812	-3.8	-25.1	78.2*
CCN(CC)S(=O)(=O)c1cccc(NC(=O)COC(=O)/C=C/c2ccco2)c1	x	-1.01	6.1	10.0	57.3*
Cc1ccc(N(CC(=O)NCCc2ccc(F)cc2)S(=O)(=O)c2ccc(Cl)c([N+](=O)[O-])c2)c(C)c1	x	-0.579	17.9	27.2	53.5*
Cc1cc(C)cc(NC(=O)N2CCCC2C(=O)Nc2ccc(-n3cnnn3)cc2)c1 (stereo not given)	1.28	-0.0638	-13.0	32.9	-5.6
O=C(O)c1cc(NN=Nc2ccc(Br)cc2)cc([N+](=O)[O-])c1	x	-1.4	x	60.3*	x
Cc1ccc(S(=O)(=O)NC2=C(N3CCN(Cc4ccccc4)CC3)C(=O)c3ccccc3C2=O)cc1	x	x	15.9	-50.8	96.9*
O=C(COc1ccccc1Cl)NCCCN1CCOCC1	x	x	-4.9	-5.2	80.3*
CCCN1CCC(=NNc2ccc(S(=O)(=O)N3CCOCC3)cc2[N+](=O)[O-])CC1	0.958	0.901	-8.5	5.2	99.7*
CC1CCCN(S(=O)(=O)c2ccc(C(=O)Nc3nnc(-c4ccccn4)o3)cc2)C1 (stereo not given)	-0.507	-0.126	-3.9	-50.6	7.6
COc1ccc(N2CC(NC(=O)N3CCN(c4ccccc4)CC3)CC2=O)cc1 (stereo not given)	-0.0628	-0.206	-7.9	4.4	-1.2
CCCOc1ccc(OCCOCCN2CCc3ccccc3C2)cc1	-0.128	1.12	13.1	-1.6	96.9*
C=CCn1c(CSCc2ccc(Cl)cc2)nnc1SCC(=O)NCc1ccccc1	-3.05*	-1.88	12.1	-2.3	-1.0
COc1ccc(C2C(C#N)=C(/N=C/N3CCN(C)CC3)OC3=C2C(=O)CC(C)(C)C3)cc1 (stereo not given)	x	x	-10.7	-14.0	99.6*
COc1cc(/C=C/C(=O)OC(C)C(=O)Nc2c(C)n(C)n(-c3ccccc3)c2=O)ccc1OCC#N (stereo not given)	-0.324	-0.144	-15.9	-60.6	-16.4
C/C(=N\NC(=O)c1c(Br)cnn1C)c1ccc(NC(=O)c2ccc(F)cc2)cc1	0.941	0.429	-0.1	1.0	-2.6
CCOC(=O)c1c(N)sc(C(=O)Nc2ccccc2F)c1C	-0.55	x	35.0	39.3	23.9
CC(C)=CCc1c(O)ccc(C(=O)Cc2ccccc2)c1O	0.111	-0.474	80.5*	32.5	12.7
CCn1cc(C(=O)O)c(=O)c2cc(F)c(N3CCNCC3)cc21	x	0.295	-2.0	-106.4	-7.2
O=C(N/N=C/c1c[nH]c2ccccc12)c1cc(-c2ccccc2)n[nH]1	x	-2.22	-15.5	14.1	79.1*
CCOC(=O)c1ccc(NC(=O)Nc2ccc(OC)c(OC)c2)cc1	-0.314	-1.12	5.3	-7.7	57.7*
